Reference: PubChem BioAssay (NCATS)
The source made the active and inactive calls. Where a call stands in place of a potency, no number is given. The call rests on the fitted dose curve; in most records, active means well fitted curve in the direction sought with a large enough effect; inconclusive means small, poorly fitted or top-dose-only effect, or another doubt; inactive means no such curve, though single readings can be large or run the other way. Square brackets hold non-standard residues; d marks the D form. Peptide text beside a SMILES is read from it. ξ: configuration not given here. ξL = CC(C)CC(N)C(=O)O

biological target: Luciferin 4-monooxygenase (Photinus pyralis) (UniProt P08659); test: Firefly luciferase counterscreen qHTS: Assay Interference Panel against the NCATS CANVASS Library (AID 1347363); conditions: purified firefly luciferase, luminescence inhibition, 5 min; series mostly up to 57.5 µM
Sequence (P08659 whole entry, looked up): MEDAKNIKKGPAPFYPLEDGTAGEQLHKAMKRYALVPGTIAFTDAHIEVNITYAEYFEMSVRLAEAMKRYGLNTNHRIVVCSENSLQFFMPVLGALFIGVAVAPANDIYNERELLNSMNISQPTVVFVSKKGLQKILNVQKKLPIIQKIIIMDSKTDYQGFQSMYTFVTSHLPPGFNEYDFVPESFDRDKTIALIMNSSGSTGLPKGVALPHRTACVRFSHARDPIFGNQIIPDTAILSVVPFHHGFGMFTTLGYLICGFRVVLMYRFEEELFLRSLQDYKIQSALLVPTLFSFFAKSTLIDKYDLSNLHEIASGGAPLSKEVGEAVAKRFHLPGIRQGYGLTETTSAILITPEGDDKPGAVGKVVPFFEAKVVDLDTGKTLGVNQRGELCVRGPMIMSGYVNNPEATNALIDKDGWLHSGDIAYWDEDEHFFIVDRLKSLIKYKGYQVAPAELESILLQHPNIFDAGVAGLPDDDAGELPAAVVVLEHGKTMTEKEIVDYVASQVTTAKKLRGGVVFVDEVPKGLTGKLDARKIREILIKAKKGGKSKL
In short: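 Purified P. pyralis luciferase (0.04 ug/mL, 4x reagent) added to Tris-acetate buffer with 0.013 mM D-luciferin, 0.013 mM ATP and 13.3 mM Mg-acetate; compounds preincubated 15 min, then luminescence read after 5 min, RT.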
Potency means the concentration at half of the fitted maximal effect.

Row | SMILES | Potency
1 | CC(=O)N[C@H](C)c1nc(/C=C/C=C/C(=O)CC2CC(=O)CC[C@]2(C)O)cs1 (some centres not stated) | inactive
2 | C/C=C1/C2=CCCN3C(=O)O[C@H]([C@H]1O)[C@H]23 | inactive
3 | O=C1CC(c2ccc(O)cc2)Oc2ccccc21 (configuration not stated) | 5.44 µM (active)
4 | COc1c(O)cc(O)c2c(=O)cc(-c3ccccc3)oc12 | inactive
5 | CC[C@@H](C)[C@H]1NC(=O)C(CC(C)C)NC(=O)[C@@H](CC(C)C)NC(=O)[C@H](Cc2c[nH]c3ccccc23)NC(=O)CNC(=O)[C@@H](CC(N)=O)NC1=O (stereo partly drawn) (cyclo(GW[dL][ξL][dI][dN])) | inactive
6 | Cc1cc(O)cc2c1C(=O)c1c(O)cc(O)cc1C2=O | inactive
7 | C=C[C@]1(C)CC[C@@H]([C@H](C)C(=O)CC=C(C)C)O1 | inactive
8 | CC[C@@H]1C[C@@]2(CC)OC(=O)[C@@]3(CC)[C@H](CC)[C@@H]1[C@@H]23 | inactive
9 | [C-]#[N+][C@@]12C(=O)[C@@H]3[C@@H](O[C@@]4(C(=O)N(C)c5cccc1c54)C3(C)C)C(=O)[C@@]2(C)C=C | inactive
10 | C[C@@]12CCC[C@@](C)(C(=O)OP(=O)(O)OC[C@H]3O[C@@H](n4cnc5c(N)ncnc54)[C@H](O)[C@@H]3O)[C@H]1C[C@@H](O)[C@@]13C[C@@H](CC[C@@H]21)[C@](C)(O)C3 | inactive
11 | CCC(C)=C1OC(=O)[C@H](C)[C@H](O)[C@H](Cc2cccnc2)NC(=O)C(NC(=O)c2ncccc2O)C(C)OC1=O (some centres not stated) | inactive
12 | C[C@@]12CCC[C@@](C)(C(=O)O)[C@H]1CC[C@@]13C[C@@H](CC[C@H]12)[C@](C)(O)C3 | inactive
